High-throughput results: PubChem BioAssay, National Center for Advancing Translational Sciences (NCATS)
Most compounds without a hit are left out; they make up all but 19% or so of the library.
Pf growth 96h: inhibits malaria parasite growth, 96 h | 320,000 compounds, 6.9% hits | P. falciparum luciferase reporter growth, 96 h | AID 504834 | Potency, µM (top dose mostly 28.7 µM), hits mostly inhibitors
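Erythrocytes infected with luciferase-expressing P. falciparum were dispensed at 2% hematocrit and 0.05% parasitemia (final), then incubated with compounds 96 hours at 37 C in 5% CO2. Luminescence after detection reagent addition reported growth.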
Pf growth 48h: P. falciparum growth inhibition at 48 hours (one generation); P. falciparum luciferase growth in erythrocytes, 48 h; AID 504832; 310,000 compounds, 5.9% hits; Potency, µM (top dose mostly 28.7 µM), actives largely listed as inhibitors
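In quantitative HTS format, infected erythrocytes bearing luciferase-reporter parasites were treated for a single generation at 37 C. Luminescence after adding detection reagent served as the growth measure.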
SARS PLP yeast: blocks SARS-CoV papain-like protease in a yeast assay; S. cerevisiae expressing SARS-CoV PLpro, growth rescue; 330,000 compounds, 0.19% hits; AID 485353; Potency, µM (highest dose often 32.9 µM), hits mostly activators; calls by dose curve; further: nearly all actives have a fitted effect of over 55% in size
AMA1-RON2 inh: inhibitors of Plasmodium falciparum AMA1-RON2 interaction; AlphaScreen AMA1-biotinylated RON2 peptide binding; AID 720542; Potency, µM (titrated, usually from 58.2 µM), most hits filed as inhibitors; 360,000 compounds, 0.2% hits; further: nearly all actives have a fitted effect of over 45% in size
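AMA1 (3D7) with his tag at 25 nM final met compounds first, then biotinylated RON2 peptide at 25 nM; detection used donor plus acceptor beads, 10 µg/mL apiece, read by AlphaScreen after 30 min at room temperature.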
CHX counter: counter-screen hit for Shiga toxin inhibitors, cycloheximide; cell reporter, cycloheximide protein synthesis inhibition counterscreen; max response, %; 300,000 compounds, 12% hits; in the data active means max response mostly above about 13%, no sharp cut-off; inactive means mostly below about 14%; further: read at 38.3 µM for the half of the compounds with a filed dose
Shiga toxin inh: blocks Shiga toxin action in Vero cells. Vero cells, Shiga toxin protein synthesis inhibition reporter. inhibition, % at 38.7 µM. 290,000 compounds, 9.2% hits. AID 2315; in the data active means inhibition mostly above about 28%, no sharp cut-off; inactive means mostly below about 43%
Of the large screens only hits and unclear results are named; the others gave an inactive call. Unless noted, the call rests on the fitted dose curve; in most records, active means well fitted curve in the direction sought with a large enough effect; inconclusive means small, poorly fitted or top-dose-only effect, or another doubt; inactive means no such curve, though single readings can be large; an effect the other way counts as inactive or inconclusive.

Cc1cc(NC(=O)c2cc(-c3ccccn3)nc3c(Cl)cccc23)no1	Pf growth 96h 2.08µM
O=C(c1cc(-c2ccccc2)nc2ccccc12)N1CCN(c2ccccc2O)CC1	Pf growth 96h 9.3µM, Pf growth 48h 15µM, CHX counter 15, Shiga toxin inh 46
N#Cc1cc2c(nc1SCC1COc3ccccc3O1)CCC2 (stereo not given)	CHX counter 35.4, Shiga toxin inh 58.3 (no result: Pf growth 96h)
CSc1ccccc1NC(=O)COc1ccccc1C	CHX counter 27, Shiga toxin inh 47
CCNc1nc(NCC)nc(N/N=C/c2ccc(Br)cc2)n1	Pf growth 96h inconclusive, Pf growth 48h inconclusive
CCOP(=O)(OCC)c1nc(-c2cccc3ccccc23)oc1NCCc1ccc(OC)cc1	Pf growth 96h inconclusive, Pf growth 48h 15µM
O=C1OC(c2ccc(Cl)cc2)=C/C1=C/c1cccnc1	Pf growth 96h inconclusive
CC1COC(=O)O1 (stereo not given)	none (no result: Pf growth 96h, Pf growth 48h, SARS PLP yeast, AMA1-RON2 inh)
Cc1ccc(C2=C/C(=C/c3cccnc3)C(=O)O2)c(C)c1	CHX counter 11
O=C(Nc1cc2cccc([N+](=O)[O-])c2oc1=O)c1cccs1	Pf growth 96h inconclusive
O=C(OCc1nnc(-c2ccccc2)o1)c1cc(=O)c2ccccc2o1	CHX counter 26.0
CNC(=S)Nc1cc2oc3ccccc3c2cc1OC	none
O=C1C(C2=NC(C(=O)O)C3C(=O)N(c4ccccc4)C(=O)C23)=C(O)c2ccccc21 (stereo not given)	none
CCCCCC(=O)N1C[C@@H](O)[C@H](n2cc(-c3ccc(F)cc3)nn2)C[C@@H]1c1ccccc1	none (no result: Pf growth 96h, Pf growth 48h, SARS PLP yeast, CHX counter, Shiga toxin inh)
CN(C)CC/C=C1\c2ccccc2Sc2cc(F)c(Cl)cc21	none (no result: Pf growth 96h, Pf growth 48h, SARS PLP yeast, CHX counter, Shiga toxin inh)
CCCCCN=C(N)N/N=C/c1c[nH]c2ccc(OC)cc12	Pf growth 96h 3µM, Pf growth 48h 3µM (no result: SARS PLP yeast, CHX counter, Shiga toxin inh)
Cn1c(=O)c2c(nc(N3CCOCC3)n2C/C=C/c2ccccc2)n(C)c1=O	Pf growth 96h inconclusive
CCOP(=O)(OCC)c1nc(-c2ccc(F)cc2)oc1NCc1ccccc1	Pf growth 96h inconclusive, Pf growth 48h inconclusive
Cc1cccc(OCC(=O)Nc2ccc(NC(=O)c3ccco3)cc2)c1	none
CC(NS(=O)(=O)c1ccc(Br)cc1)C(c1cccs1)N1CCOCC1 (stereo not given)	none
O=C(c1cc(-c2ccccc2)nc2ccccc12)N1CCN(c2ccccn2)CC1	none
CCOC(=O)c1nnn(-c2nonc2N)c1CS(=O)(=O)c1ccccc1	Pf growth 96h 12µM
Brc1ccc(-c2cnc(-c3cccs3)o2)cc1	CHX counter 36.5, Shiga toxin inh 91.7
COC(=O)CN(C#N)c1nc(NCc2ccccc2)nc(OC)n1	Pf growth 96h inconclusive, Pf growth 48h 9.28µM
CSc1sc(C(=O)OC(C)C)c2c1C(=O)CC(C)(C)C2	Pf growth 96h inconclusive, Pf growth 48h 7.38µM
O=C(NC(c1ccccc1)c1ccsc1)C1CCN(CCOc2ccc(Cl)cc2Cl)CC1 (stereo not given)	none (no result: Pf growth 96h, Pf growth 48h, SARS PLP yeast, CHX counter, Shiga toxin inh)
O=S(=O)(NCCCNS(=O)(=O)c1c(F)cccc1F)c1ccc2c(c1)OCCO2	none (no result: AMA1-RON2 inh)
Cc1ccc(S(=O)(=O)N2[C@@H](c3cccc(Cl)c3)C(C(=O)O)=CC[C@H]2c2ccc3c(c2)OCO3)cc1	Pf growth 96h inconclusive, Pf growth 48h 9.3µM (no result: CHX counter, Shiga toxin inh)
Cc1nc(C(F)(F)F)ccc1C(=O)N1CCC1(C)C(=O)NCc1ccc(Cl)cc1 (stereo not given)	none (no result: Pf growth 96h, Pf growth 48h, SARS PLP yeast, CHX counter, Shiga toxin inh)
COc1cc(NC(C)CCCN)c2ncccc2c1 (stereo not given)	Pf growth 96h 0.33µM, Pf growth 48h 0.41µM (no result: SARS PLP yeast, CHX counter, Shiga toxin inh)
Oc1ccc(Cl)cc1Sc1cc(Cl)ccc1O	Pf growth 96h 13.5µM, Pf growth 48h inconclusive (no result: SARS PLP yeast, CHX counter, Shiga toxin inh)
CCSC1=N/C(=C/c2ccsc2)C(=O)N1c1ccccc1	Pf growth 96h 7.4µM
CCCCn1nnnc1C1(C)CCC(=O)N1CCOc1ccccc1 (stereo not given)	none (no result: Pf growth 96h, Pf growth 48h, SARS PLP yeast, CHX counter, Shiga toxin inh)
COc1ccc(/C(C)=N/NC(=O)CNC(=O)c2ccco2)c(OC)c1	none
Cc1ccc(S(=O)(=O)N2[C@@H](c3ccc(Cl)cc3)C(C(=O)O)=CC[C@H]2c2ccc3c(c2)OCO3)cc1	Pf growth 96h 8.3µM, Pf growth 48h 9.3µM (no result: CHX counter, Shiga toxin inh)
COc1ccc(C(=O)Nn2c(SCc3ccc([N+](=O)[O-])cc3)nc3ccccc3c2=O)cc1	Pf growth 96h inconclusive, CHX counter 25, Shiga toxin inh 82
CCOc1ccc(C2C([N+](=O)[O-])=C(C)N(C)C(=O)N2C)cc1OC (stereo not given)	Pf growth 48h inconclusive
COC(=O)c1cnn2c(C(F)(F)F)cc(-c3ccc(F)cc3)nc12	Pf growth 96h inconclusive
CCOC(=O)c1c(N/N=C/c2ccncc2)n[nH]c1C	Shiga toxin inh 50
CC(O)COc1ccc(/C(=N/O)c2ccccc2)cc1 (stereo not given)	none
O=C(Nc1nccc(-c2cccs2)n1)c1cccs1	CHX counter 30.9, Shiga toxin inh 67.0
CCOc1ccccc1C(=O)N/N=C/c1c[nH]c2ccccc12	Pf growth 96h inconclusive
O=C1NCCN/C1=C\C(=O)c1cccc(Br)c1	CHX counter 34, Shiga toxin inh 72
COc1cc(C(=O)Nc2ccncc2)cc(OC)c1OC	Pf growth 96h inconclusive
Cc1ccc(OCc2nnn(CC(=O)NS(=O)(=O)c3c(C)noc3C)c2-c2ccccc2)cc1	none (no result: Pf growth 96h, Pf growth 48h, SARS PLP yeast, CHX counter, Shiga toxin inh)
CN(C)c1ccc(/C=C(/NC(=O)c2ccccc2)C(=O)N/N=C/c2ccc([N+](=O)[O-])c(O)c2)cc1	Pf growth 96h 5.22µM, Pf growth 48h 13.1µM, CHX counter 52.3, Shiga toxin inh 47.0
O=C(OC(c1ccccc1)c1nccc2ccccc12)c1cccc([N+](=O)[O-])c1 (stereo not given)	CHX counter 32
O=C(c1ccc(C(F)(F)F)cc1)C1CCCN(C(=O)CN2CCCC2=O)C1 (stereo not given)	none
CN(C)CCCC(=O)c1ccc2c(c1)OCO2	none (no result: Pf growth 96h)
COc1ccc(CN(C2CCCC2)S(=O)(=O)c2ccc(-n3cnnn3)cc2)cc1OC	Pf growth 96h inconclusive, Pf growth 48h inconclusive
CSC1=N/C(=C\c2cccnc2)C(=O)N1c1ccccc1	Pf growth 96h inconclusive, CHX counter 27
Cc1nn(C)c(C)c1CNC(=O)Nc1ccc2c(c1)OCO2	CHX counter 36.8, Shiga toxin inh 65.3
CCCC(=O)Nc1ccc(NC(=O)c2ccccc2Cl)nc1	Pf growth 96h inconclusive, CHX counter 40
C/C(=N\NC(=O)c1ccco1)c1ccc(NC(=O)C(F)(F)F)cc1	CHX counter 57, Shiga toxin inh 61
CC(C)COC(=O)Nc1nnc(SCc2ccccc2F)s1	Pf growth 96h inconclusive, AMA1-RON2 inh inconclusive
CC1CCc2sc(C(=O)NC(C)C3CCCO3)cc2C1 (stereo not given)	CHX counter 39.5, Shiga toxin inh 87.5
COC(=O)c1ccccc1NC(=S)N(Cc1ccc2c(c1)OCO2)Cc1cc2ccc(OC)cc2[nH]c1=O	Pf growth 48h 9.3µM
COc1cc(NC(=O)COc2ccccc2Cl)ccc1NC(=O)c1cccs1	none
CCN(CC)c1ccc(S(=O)(=O)N2CCOCC2)cc1NC(=O)CSc1nncs1	Pf growth 96h inconclusive, Pf growth 48h inconclusive (no result: CHX counter, Shiga toxin inh)
